For this assay, the target named is Phospholipase D2 (Homo sapiens) (UniProt O14939). Nature of the assay: PLD2 inhibitors in cells, cell-based, HEK293, single concentration (AID 602143).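 Further: tested at 200 nM.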 To be noted: HEK293 cellular PLD2 activity, percent of control; active compounds read low.

The results in this text go back to PubChem BioAssay AID602143 (Vanderbilt Specialized Chemistry Center, 2011).

Active and inactive are the calls of the source. No stated cut-off is given here; in the data, active means remaining activity below about 50%; inactive means the rest.

Chain of Phospholipase D2 (Homo sapiens) (O14939 whole entry, looked up): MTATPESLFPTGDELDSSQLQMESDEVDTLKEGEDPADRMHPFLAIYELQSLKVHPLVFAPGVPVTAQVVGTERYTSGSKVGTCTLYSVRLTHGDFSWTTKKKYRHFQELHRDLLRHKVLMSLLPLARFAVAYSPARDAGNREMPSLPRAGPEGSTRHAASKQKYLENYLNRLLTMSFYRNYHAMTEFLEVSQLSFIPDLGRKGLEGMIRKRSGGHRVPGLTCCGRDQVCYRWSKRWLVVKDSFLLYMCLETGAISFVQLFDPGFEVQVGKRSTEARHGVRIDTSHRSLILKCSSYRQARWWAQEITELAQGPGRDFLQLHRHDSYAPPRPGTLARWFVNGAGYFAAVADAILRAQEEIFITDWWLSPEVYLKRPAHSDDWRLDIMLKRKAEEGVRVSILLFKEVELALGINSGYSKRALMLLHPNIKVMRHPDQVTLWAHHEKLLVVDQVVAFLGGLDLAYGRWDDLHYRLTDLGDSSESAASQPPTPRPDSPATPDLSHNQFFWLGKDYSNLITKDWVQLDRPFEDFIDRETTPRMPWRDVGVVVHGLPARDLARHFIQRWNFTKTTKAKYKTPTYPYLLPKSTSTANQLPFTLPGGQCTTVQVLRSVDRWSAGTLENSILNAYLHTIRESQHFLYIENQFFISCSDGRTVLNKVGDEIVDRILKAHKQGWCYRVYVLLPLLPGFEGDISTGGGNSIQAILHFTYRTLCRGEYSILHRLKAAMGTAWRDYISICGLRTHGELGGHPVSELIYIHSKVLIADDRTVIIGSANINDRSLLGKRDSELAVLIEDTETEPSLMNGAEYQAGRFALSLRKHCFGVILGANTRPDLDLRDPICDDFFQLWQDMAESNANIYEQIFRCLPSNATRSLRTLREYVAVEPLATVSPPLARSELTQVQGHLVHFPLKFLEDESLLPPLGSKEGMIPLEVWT
Chain of Phospholipase D2 (Homo sapiens) (O14939 whole entry, looked up): as above

In the case of `O=C(NCCN1CCC(n2c(=O)[nH]c3ccccc32)CC1)c1cc2ccccc2c2ccccc12`, the remaining activity (commonly the signal under treatment as a percentage of the control signal) was 51.2% (inactive).

On to `C[C@@H](CN1CCC(c2nc3ccccc3[nH]2)CC1)NC(=O)C1CC1c1ccccc1` (stereo not given in full), for which the remaining activity was 90.3% (inactive).

As for `O=C(NCCN1CCN(c2ncccn2)CC1)c1ccc(F)cc1`, the remaining activity is 92.2% (inactive).

For the compound `C[C@@H](CN1CCC(n2c(=O)[nH]c3cc(-c4ccsc4)ccc32)CC1)NC(=O)[C@H]1C[C@@H]1c1ccccc1`, the remaining activity is 81.2% (inactive).

For the compound `O=C(NCCN1CCC(n2c(=O)[nH]c3ccccc32)CC1)c1cccc(F)n1`, the remaining activity was 74.5% (inactive).

As for `CS(=O)(=O)N1CC2(CCN(CCNC(=O)c3cnc4ccccc4c3)CC2)c2ccccc21`, the remaining activity was 83.7% (inactive).

As for `Nc1cccc(Cl)c1C(=O)NCCN1CCC(n2c(=O)[nH]c3ccccc32)CC1`, the remaining activity is 59.2% (inactive).

With `C[C@@H](CN1CCC(n2c(=O)[nH]c3ccccc32)CC1)NC(=O)c1ccc[nH]1`, the remaining activity was 39.9% (active).

`Cc1ccc(C(=O)N[C@@H](C)CN2CCC(n3c(=O)[nH]c4cc(Br)ccc43)CC2)cc1`: the remaining activity is 74% (inactive).

As for `CC1(C)[C@@H]2CC[C@@]1(CS(=O)(=O)NCCN1CCC(n3c(=O)[nH]c4ccccc43)CC1)C(=O)C2`, the remaining activity was 79.6% (inactive).

As for `O=C(NCCN1CCC(n2c(=O)[nH]c3ccccc32)CC1)c1cccc2ccc3ccccc3c12`, the remaining activity is 65.9% (inactive).

With `C[C@@H](CN1CCC(n2c(=O)[nH]c3ccccc32)CC1)NC(=O)c1ccc2ncccc2c1`, the remaining activity was 82.2% (inactive).

Regarding `C[C@@H](CN1CCC2(CNCc3ccccc32)C1)NC(=O)c1ccc2ccccc2c1` (stereo not given in full), the remaining activity is 91% (inactive).

For `Cc1ccc(C(=O)N[C@@H](C)CN2CCC(n3c(=O)[nH]c4c(F)cccc43)CC2)cc1`, the remaining activity was 98.2% (inactive).

As for `O=C(NCCN1CCC(C(=O)NCCCN2CCOCC2)CC1)c1ccc2ccccc2c1`, the remaining activity was 125% (inactive).

With `O=C1c2ccccc2C(=O)N1CCCNc1cccc(F)c1`, the remaining activity was 119% (inactive).

In the case of `Cc1ccc(C(=O)NCCN2CCN(c3ncccn3)CC2)cc1`, the remaining activity is 85.6% (inactive).

For the compound `CCCCS(=O)(=O)NCCN1CCC(n2c(=O)[nH]c3ccccc32)CC1`, the remaining activity was 78.3% (inactive).

`Cn1c(C2CCN(CC3(N)CCCC3)CC2)nc2ccccc21` (tested in a mixture with another compound): the remaining activity was 118% (inactive).

In the case of `C[C@@H](CN1CCC(c2nc3ccc(F)cc3[nH]2)CC1)NC(=O)[C@H]1CC1c1ccccc1` (stereo not given in full), the remaining activity is 92.5% (inactive).

Turning to `COc1ccc2c(c1)c(CC(=O)NCCN1CCC(n3c(=O)[nH]c4ccccc43)CC1)c(C)n2C(=O)c1ccc(Cl)cc1`, the remaining activity was 73.8% (inactive).

On to `Cc1ccc(C(=O)NCCN2CCN(c3ccncc3)CC2)cc1`, for which the remaining activity is 114% (inactive).

Take `C[C@@H](CN1CCC(n2c(=O)[nH]c3ccc(F)cc32)CC1)NC(=O)c1ccc(Cl)cc1`: the remaining activity was 68.3% (inactive).

Regarding `C[C@@H](CN1CC=C(n2c(=O)[nH]c3ccccc32)CC1)NC(=O)[C@H]1C[C@@H]1c1ccccc1`, the remaining activity was 74.4% (inactive).

Take `C[C@@H](CN1CCC2(C=Cc3ccccc32)CC1)NC(=O)[C@H]1C[C@@H]1c1ccccc1`: the remaining activity was 87.1% (inactive).

As for `NC1(CN2CCC(n3c(=O)[nH]c4ccccc43)CC2)CCCC1` (tested in a mixture with another compound), the remaining activity is 66.9% (inactive).

`Cc1cccc(C(=O)NCCN2CCC(n3c(=O)[nH]c4ccccc43)CC2)n1`: the remaining activity is 52.5% (inactive).

In the case of `O=C(NCCN1CCC(n2c(=O)[nH]c3ccccc32)CC1)Nc1ccccc1C(F)(F)F`, the remaining activity was 114% (inactive).

As to `O=C1c2ccccc2C(=O)N1CCCNCc1ccccn1`, the remaining activity is 116% (inactive).

Turning to `C[C@@H](CN1CCC(n2nnc3cc(C(F)(F)F)ccc32)CC1)NC(=O)c1ccc2ccccc2c1`, the remaining activity was 107% (inactive).

Consider `O=C1c2ccccc2C(=O)N1CCCN1CCC(c2nc3ccccc3[nH]2)CC1`, for which the remaining activity was 82.5% (inactive).

With `O=C(NCCN1CCC(n2c(=O)[nH]c3ccccc32)CC1)C1CCCCCC1`, the remaining activity was 104% (inactive).

Turning to `CC(C)C(=O)N[C@@H](C)CN1CCC(n2c(=O)[nH]c3ccccc32)CC1`, the remaining activity was 106% (inactive).

For the compound `O=C(NCCN1CCC2(CC1)CNc1ccccc12)c1cnc2ccccc2c1`, the remaining activity was 90% (inactive).

Take `O=C(NCCN1CCC(n2c(=O)[nH]c3ccccc32)CC1)c1cnccn1`: the remaining activity was 139% (inactive).

In the case of `COc1ccccc1NC(=S)NCCN1CCC(n2c(=O)[nH]c3ccccc32)CC1`, the remaining activity was 126% (inactive).

Consider `C[C@@H](CN1CCC(n2c(=O)[nH]c3cc(F)ccc32)CC1)NC(=O)c1ccc(F)c(F)c1`, for which the remaining activity is 85.2% (inactive).

As for `O=C(Cc1ccc2ccccc2c1)NCCN1CCC(n2c(=O)[nH]c3ccccc32)CC1`, the remaining activity was 112% (inactive).

As for `O=C(NCCN1CCC(n2c(=O)[nH]c3ccccc32)CC1)C1CCc2ccccc2C1` (stereo not given), the remaining activity is 103% (inactive).

Consider `O=C(NCCN1CCC(n2c(=O)[nH]c3ccc(F)cc32)CC1)c1ccc(C(F)(F)F)cc1`, for which the remaining activity is 61.8% (inactive).
